# Compound activity (PubChem)
# Rows were chosen to be rich in hits. Some 1.7% of all compounds tested hit in one or more screens of this group.
# GLP1R inv ag: acts as inverse agonist at human GLP-1 receptor | P43220 | HEK293 GLP-1R CRE-luciferase, luminescence, 24 h; GLP-1R form is constitutively active | Potency, µM (highest dose often 38.3 µM), for inactives: at the highest dose activity change, negative = inhibition, most hits filed as inhibitors | hit rate 1.6% among 410,000 | AID 624417; note: % is set by controls: 0 for no effect and ±100 for the full control effect; nearly all actives have a fitted effect of over 55% in size
# Target sequence (P43220 whole entry, looked up): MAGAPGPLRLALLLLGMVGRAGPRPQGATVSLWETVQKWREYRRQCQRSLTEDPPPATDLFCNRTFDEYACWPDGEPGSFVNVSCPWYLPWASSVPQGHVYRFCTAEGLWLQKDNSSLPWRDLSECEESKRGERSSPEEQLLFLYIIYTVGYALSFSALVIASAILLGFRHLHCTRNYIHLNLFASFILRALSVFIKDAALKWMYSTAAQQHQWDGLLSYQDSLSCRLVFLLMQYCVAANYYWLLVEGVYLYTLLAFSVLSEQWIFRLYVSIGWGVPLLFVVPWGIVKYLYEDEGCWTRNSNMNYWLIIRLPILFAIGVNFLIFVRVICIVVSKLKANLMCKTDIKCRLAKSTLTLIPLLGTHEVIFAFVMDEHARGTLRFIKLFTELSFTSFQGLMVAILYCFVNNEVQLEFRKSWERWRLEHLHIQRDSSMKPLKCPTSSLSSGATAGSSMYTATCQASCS
#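 Readout was luciferase luminescence, measured 12 min after detection reagent at room temperature. Beforehand, GLP-1R reporter HEK293 cells had sat 12 h, then received compounds for 24 hr at 37 deg C.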
# HEK293 tox: cytotoxic in the GLP-1 receptor inverse agonist counter-screen; AID 624418; hit rate 0.13% among 410,000; Potency, µM (series often up to 38.3 µM), inactives show at the highest dose activity change, negative = inhibition, actives largely listed as inhibitors; HEK293 cAMP-luciferase reporter cells, luminescence, 24 h;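 note: loss of luciferase light is scored as toxicity; % is set by controls: 0 for no effect and ±100 for the full control effect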
#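 Quantitative HTS format, 1536 wells, 200 cells/uL seeded. Compounds: 23 nL, 24 h, 37 °C. Detection: luciferase reagent, luminescence at 12 min RT; decreased signal taken as cytotoxic.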
# PTHR1 ag: activates the human parathyroid hormone receptor PTHR1 | HEK293 GP2 PTHR1 cells, GloSensor cAMP luminescence, 1 h | Potency, µM (doses to about 115 µM), for inactives: top-dose activation, hits mostly activators | hit rate 0.075% among 410,000; note: nearly all actives have a fitted effect of over 55% in size
#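 HEK-293-derived GP2 cells expressing PTHR1 and a GloSensor cAMP reporter, 3,000/well, plated overnight, given luciferin plus IBMX (each 0.5 mM as added) for 1 h at 37 °C, then compound for 1 h at 37 °C. Luminescence was read after 15 min at room temperature.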
# GLP1R ag: GLP-1 receptor (human) agonism | P43220 | HEK293 GLP-1R CRE-luciferase, luminescence, 4-6 h; cells express a hypersensitive GLP-1R form | Potency, µM (titrated, usually from 45.6 µM), inactives show top-dose activation, actives largely listed as activators | hit rate 0.007% among 380,000; note: % of control where 0% means no effect
# Starred values were filed as active, the others as inactive; i = inactive; u = inconclusive; x = not tested or not shown; [ ] = dose if it differs, or a comment. Calls come from the whole dose curve; as a rule, active = well fitted curve in the direction sought with a large enough effect; inconclusive = small, poorly fitted or top-dose-only effect, or another doubt; inactive = no such curve, though single readings can be large; an effect the other way counts as inactive or inconclusive. Potency is the fitted concentration of half-maximal effect.
SMILES,GLP1R inv ag,HEK293 tox,PTHR1 ag,GLP1R ag
COc1cc(/C=C/C(=O)c2ccc3c(c2)OCO3)cc(Cl)c1O,11.2µM*,390.9%,-12.5%,9.0%
COc1ccc(CCNC(=O)CCc2c(C)c3cc4c(C)coc4c(C)c3oc2=O)cc1OC,-8.5%,8.7%,-36.1%,x
CC(/C=N/NC(=O)c1nnn(-c2nonc2N)c1CN(C)C)=C\c1ccco1,9.3%,-1.3%,0.0%,-1.0%
CC(C)Oc1cc(F)ccc1-c1cc(C(=O)Nc2ccc(C(C)C)cc2)[nH]n1,u,-2.6%,i,3.8%
Cc1ccc(Cc2nc3ccccc3nc2SCC(=O)N2CCCCC2C)cc1 (centres undefined),10µM*,-6.9%,-35.1%,-4.8%
CCc1ccc(CN2CCC(n3nccc3NC(=O)c3ccccc3C)CC2)cc1,5.62µM*,u,-70.9%,1.8%
CCOC(=O)C(C)/C(C)=N/NC(N)=S (centres undefined),u,0.562µM*,5.4%,-1.0%
C/C(=N\NC(=S)NC1CCCCC1)c1ccccc1,5.62µM*,u,-17.1%,6.1%
CC(C(=O)NCc1ccc(Cl)cc1)n1ccc2cc(S(=O)(=O)N3CCCCCC3)ccc21 (centres undefined),u,-15.8%,i,x
CCCCCC1CCC(c2n[nH]c(=S)n2C)CC1 (centres undefined),u,3.16µM*,i,8.0%
Cc1cccc(CC2C(=O)Nc3ccccc32)c1 (centres undefined),18.5%,-26.3%,i,x
O=C(CN1c2ccccc2Sc2ccccc21)NNC(=O)Nc1cccc(Cl)c1,3.55µM*,u,-27.3%,5.3%
Fc1ccccc1C1c2cccn2CCN1C(=S)Nc1cccc(Br)c1 (centres undefined),-7.7%,-0.5%,i,-0.7%
Cc1ccn2c(NC(=O)c3cccs3)c(-c3ccccc3)nc2c1,-12.3%,-11.9%,-4.7%,1.2%
COc1ccc(-n2cc(C(=O)NC(C)c3ccccc3)c3ccccc3c2=O)cc1 (centres undefined),u,-6.9%,i,x
OCC1OC(OC2C(CO)OC(OC3C(CO)OC(O)C(O)C3O)C(O)C2O)C(O)C(O)C1O (centres undefined),x,x,x,7.7%
Cc1ccc2c(c1)c1c(n2CC(O)CNC2CCCC2)CCCC1 (centres undefined),11.2µM*,u,i,-0.6%
C=CC[C@H](CC(=O)NCCO)C(=O)N[C@@H](COC(=O)[C@@H](CC=C)Cc1ccc(F)cc1)Cc1ccccc1,-3.9%,3.8%,i,-0.5%
CCCc1cc(C(=O)Nc2cccc3ccccc23)n(C)n1,u,-7.9%,-2.0%,18.2%
Clc1cccc(-n2ncc3c(NC4CCCCCC4)ncnc32)c1,10µM*,-31.5%,-36.6%,x
CN1CCN(C(=O)CCCN2C(=O)/C(=C/c3cccc(Br)c3)SC2=S)CC1,10µM*,u,-7.9%,-5.7%
O=C(c1cccc(Br)c1)c1cn(-c2ccccc2)nc1C(=O)c1ccccc1,3.55µM*,7.1%,i,-0.2%
COc1ccc(NC(=O)c2c(NCc3cccs3)sc3c2CCCCC3)cc1,0.4%,-11.1%,-22.6%,x
COc1ccc(OC)c(NC(=O)CN(C)S(=O)(=O)c2ccc3[nH]c4c(c3c2)CCCC4)c1,u,-4.4%,-11.1%,x
CCc1ccc(/C=C2\SC(=S)N(CCCC(=O)N3CCN(C)CC3)C2=O)cc1,10µM*,u,i,2.4%
COC(=O)c1ccc(NC(=O)CSc2nc(=O)[nH]c3c2CCCC3)cc1,15.0%,4.2%,i,x
Cc1c(Cl)cccc1-n1nc(C)c2c(C)cc(=O)n(CC(=O)N3CCCc4ccccc43)c21,-21.2%,-2.3%,i,x
CCc1sc(C(=O)Nc2ccc(NC(C)=O)cc2)cc1C,-0.4%,1.2%,i,3.7%
Cc1ccc(C)c(CN2CCC(CNC(=O)Nc3ccc(F)c(Cl)c3)CC2)c1,u,u,-67.0%,0.9%
O=C(NCCOc1ccc(F)cc1)c1ccccc1SCc1ccccc1,u,17.7%,-23.9%,7.1%
